Data published in article PMC7819943, “Rice protein-binding microarrays: a tool to detect cis-acting elements near promoter regions in rice”.
Whole data set: some 68,000 sequences, median “fluorescence intensity (a.u.)” near 9,100, cut for the highest 2% near 16,000. What follows is part of a selection rich in the highest values, with near analogues and random picks from the rest.

biological target: OsWRKY34 (Oryza sativa, UniProt Q0JBA9 1-250); experiment: protein-binding microarray (RPBM); PBS, 2% BSA, 51.3 ng/ul salmon testes DNA, 50 uM zinc acetate, 200 nM TF, 25 C, 1 h; high values mean tight binding; conditions: protein: recombinant; tags: N-terminal polyhistidine and DsRed monomer fusion (pET32a); label: CyDye5-dUTP incorporated in the synthesized complementary strand; 3' TTTTT single-stranded linker to array surface; dsDNA, one strand shown
Outline: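 Using Ni–NTA, transcription factors fused N-terminally to polyhistidine and DsRed were purified after expression in E. coli BL21-CodonPlus. These were incubated at 200 nM with a blocked, double-stranded custom Agilent array for 1 h at 25 °C in a buffer containing 50 µM zinc acetate, and the array was washed. The binding signal is per-feature fluorescence intensity (arbitrary units) on an Axon 4000B scanner.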

OsWRKY34, sequence (Q0JBA9 entry or part of it): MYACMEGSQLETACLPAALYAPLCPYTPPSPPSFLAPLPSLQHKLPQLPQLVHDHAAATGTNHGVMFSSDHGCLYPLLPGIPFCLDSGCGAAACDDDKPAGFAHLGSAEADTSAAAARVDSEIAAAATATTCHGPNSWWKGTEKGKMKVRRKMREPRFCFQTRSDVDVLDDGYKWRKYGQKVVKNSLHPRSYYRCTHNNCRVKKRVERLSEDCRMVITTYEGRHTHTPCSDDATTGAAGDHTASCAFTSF

Sequence | binding signal
GATTCTACTGCCCCGTTGACTAATTGTCTTCGTCAGGATCCGGAGTCACCTAGTGCAG | 17900 fluorescence intensity (a.u.)
TGCACTTCTCCACTTCACTCCTCGTCTCTTGCCGTCTTTTCGGAGTCACCTAGTGCAG | 13200 fluorescence intensity (a.u.)
TCCCTAAAATTTTTCACCCTTTCACATTAAACGTTTAACACGGAGTCACCTAGTGCAG | 11400 fluorescence intensity (a.u.)
CGTCGGGGTTGGGGTTGGGGCTGGGGCCGGCGCCGACGCCCGGAGTCACCTAGTGCAG | 13400 fluorescence intensity (a.u.)
TTTTTGGTGGGGTAGAGTTGTATTTGGTTTGAGGCCAATTCGGAGTCACCTAGTGCAG | 9480 fluorescence intensity (a.u.)
TCCGGTTGTTTGCCGTGGCACTTCCTTTCTCCCTATTGGCCGGAGTCACCTAGTGCAG | 8260 fluorescence intensity (a.u.)
TTATACCACCGGATGCTGACACCATTCATCCGCTCTTCCTCGGAGTCACCTAGTGCAG | 10700 fluorescence intensity (a.u.)
CGTGTGACTGTTGCCGTGATGGTTTTGATGTTTGTTTTGGCGGAGTCACCTAGTGCAG | 9180 fluorescence intensity (a.u.)
TTTTTTTCTTTCCGTATCTTTTTCTTTTTTTGGTTTTTTACGGAGTCACCTAGTGCAG | 8410 fluorescence intensity (a.u.)
TCGAAATGTTTGACGCCGTTGACTTTTTAAGTATATGTTTCGGAGTCACCTAGTGCAG | 29200 fluorescence intensity (a.u.)
CTTCTTCCATCCAACCCATTGCATGGTGTATTTTCCATATCGGAGTCACCTAGTGCAG | 8320 fluorescence intensity (a.u.)
GAGGGCAAGGGCGGCGGGTCTAACACAACACAATAAGAGTCGGAGTCACCTAGTGCAG | 9470 fluorescence intensity (a.u.)
CTCCGTTATCGTTTGACTTTCTTTTCATTAATATTTTAAACGGAGTCACCTAGTGCAG | 15600 fluorescence intensity (a.u.)
AATCTTTTATACATATAATCCCTCCGTTTCTAAATATTTACGGAGTCACCTAGTGCAG | 8110 fluorescence intensity (a.u.)
GCTTCCTCGGCCTCGGGCCGCGTCTCCATGGTCGACTTGACGGAGTCACCTAGTGCAG | 11200 fluorescence intensity (a.u.)
ATGGGGTTGACTTTTTTTTAGGGATTGCTAGGTGCACCGTCGGAGTCACCTAGTGCAG | 20100 fluorescence intensity (a.u.)
CCTCCTTGTTGCGGTCGTCTTTCGCTCTATCTTCCTTGTCCGGAGTCACCTAGTGCAG | 11100 fluorescence intensity (a.u.)
CGTTTCTCTTTCTTTCTTCCCTTCGGTTTCTCCTCCTCTCCGGAGTCACCTAGTGCAG | 10600 fluorescence intensity (a.u.)
TCCCACCTTCCGCTCGTTTTTCTTGAGCATATGCTTCTCACGGAGTCACCTAGTGCAG | 10100 fluorescence intensity (a.u.)
AGAGATCGGGGTTTGGTTTTTTGGAGGGGAGAGCGGAGTGCGGAGTCACCTAGTGCAG | 10200 fluorescence intensity (a.u.)
ATATTTAAAAAAGTCAACGGCGTCAAACATTTTGAAACGGCGGAGTCACCTAGTGCAG | 16800 fluorescence intensity (a.u.)
CTACTATCATATTTTTTAATAGATGACTCCGTTGACTTTTCGGAGTCACCTAGTGCAG | 16800 fluorescence intensity (a.u.)

Sequence | binding signal
GGTCATTCATGTATTTTTCTTGCGTTTTGCAATCCTCTGTCGGAGTCACCTAGTGCAG | 11200 fluorescence intensity (a.u.)
CCGCTCTGATTCGCAAACTATAACACCAAACAAACGGGCGCGGAGTCACCTAGTGCAG | 20100 fluorescence intensity (a.u.)
AAATGTTTGACACCGTTGATTTTTTAGCGCATGTTTGACCCGGAGTCACCTAGTGCAG | 8840 fluorescence intensity (a.u.)
TTAGTTGTTACCTTTGTCTCCTTCGTTGATCCATTGAAAGCGGAGTCACCTAGTGCAG | 10500 fluorescence intensity (a.u.)
TGTCCAGTCGTCACCCTGCTGCTTCCCTGCCACTGCCCTACGGAGTCACCTAGTGCAG | 17000 fluorescence intensity (a.u.)
CGGAACCGCTCCTCGAGAAGCTCTCGAATTCCTCGTCGTCCGGAGTCACCTAGTGCAG | 9310 fluorescence intensity (a.u.)
TAATGGGATGGGTGAAAAGTTATTGTTTTTGGTAGGCCTTCGGAGTCACCTAGTGCAG | 9640 fluorescence intensity (a.u.)
TTCCGTTTCTGTTCCGTTTGGTTTTTCCTTGTTCTTTCGGCGGAGTCACCTAGTGCAG | 12900 fluorescence intensity (a.u.)
CGGCCCAAGCTTCATTGACAAATTGTCTTGAATTTGTACACGGAGTCACCTAGTGCAG | 8510 fluorescence intensity (a.u.)
TGCGGCTTTGATTTGCGGGGTTCACACACGAGTAATTGCACGGAGTCACCTAGTGCAG | 10900 fluorescence intensity (a.u.)
CTTTTCCTGCTTGGTTCGTTACTCCTGTTTAATTATTATTCGGAGTCACCTAGTGCAG | 14600 fluorescence intensity (a.u.)
TGTTATTATGTTTCAGGAATACTTCCTCTGGTTATAAATACGGAGTCACCTAGTGCAG | 9850 fluorescence intensity (a.u.)
TGGCTTATCTCGTTTTGTATATCATCTTCTTAATCTTTTTCGGAGTCACCTAGTGCAG | 10500 fluorescence intensity (a.u.)
TCTTCTCACTCTAATCAAATCTCTCTCTCTCTCTCTCTCTCGGAGTCACCTAGTGCAG | 8280 fluorescence intensity (a.u.)
TCACGGCTCATTTTTGAAATAAGTTTTTAGCACAGTTTATCGGAGTCACCTAGTGCAG | 8740 fluorescence intensity (a.u.)
TTTCCGGTTTTTCCAATATTTTTCGATACCGTTTTCATTTCGGAGTCACCTAGTGCAG | 12800 fluorescence intensity (a.u.)
TGTTTGACACCATTGACTTTTTAGTATGTGTTTGACCATTCGGAGTCACCTAGTGCAG | 13200 fluorescence intensity (a.u.)
TGTGGTGGAGGCCGGCTGGGTTCTCTTGGGGTTTGGCCGGCGGAGTCACCTAGTGCAG | 10400 fluorescence intensity (a.u.)
GACAATTACTTAGTCCTCACCTACCGTCGACCTCACACGTCGGAGTCACCTAGTGCAG | 10200 fluorescence intensity (a.u.)
GCAACACCTCCCCTGTTCTTGCTCTGTTTCCTCACTCTGTCGGAGTCACCTAGTGCAG | 10200 fluorescence intensity (a.u.)
CCCATGTTTTTTTTTCATATTTTGCAATCTTCGGTTTAAACGGAGTCACCTAGTGCAG | 8520 fluorescence intensity (a.u.)
ATACTAGGCTGTATCTCTCTCGCTCTCTTGTTGTTCCCTCCGGAGTCACCTAGTGCAG | 18200 fluorescence intensity (a.u.)
